# The whole screen tested about 400,000 compounds, of which about 5,500 (1.4%) were called active. Another 9% or so got no clear call; they are omitted. The sample holds actives, similar compounds and a random draw of the others, so the mix is not that of the screen. Calls come from the whole dose curve; as a rule, active = well fitted cell-killing curve with a large enough effect; inconclusive = small, poorly fitted or top-dose-only effect, or effect the other way; inactive = flat fitted curve, though single readings scatter.
# Assay: qHTS assay for MDR1-selective chemotherapeutics: Primary screen using the parental adenocarcinoma cell KB-3-1; note: nearly all actives have a fitted effect of over 60% in size
# Details: KB-3-1 viability, CellTiter-Glo ATP luminescence, 72 h; series mostly up to 46.1 µM; activity change, negative = cytotoxic: at the top concentration
# In short: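 Using CellTiter-Glo luminescence, growth of non-resistant KB-3-1 adenocarcinoma cells is assessed 72 h after pin-tool compound addition at 37 °C. Normalized responses across the concentration series yield fitted curves.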
# % is set by controls: 0 for no effect and ±100 for the full control effect; potency is the fitted concentration of half-maximal effect.
SMILES,"activity change, negative = cytotoxic",Potency
CCC(C)[C@H]1COCCS(=O)(=O)N1Cc1ccc(C)cc1 (stereo partly drawn),15.7% (inactive),
Cc1ccc(C)c(N2CCN(S(=O)(=O)c3ccc4c(c3)C(C(C)C)C(=O)N4)CC2)c1 (stereo not drawn),-22.4% (inactive),
O=C(NCc1ccc(Cl)cc1)c1ccc2c(c1)nnn2C1CCCC1,-5.59% (inactive),
CC(C)Cn1c(C2CC(=O)N(c3ccccc3Cl)C2)nc2ccccc21 (stereo not drawn),13.6% (inactive),
CC(C)c1cc(C(=O)N/N=C/C(Br)=C/c2ccccc2)n[nH]1,,10.3 µM (active)
C/C(=N\NC(=O)c1ccoc1C)c1ccccc1O,,14.6 µM (active)
CCOC(=O)c1ccc2c(c1)nc(C)n2CC,9.41% (inactive),
Brc1nc2ncnc(NCc3ccco3)c2[nH]1,-9.05% (inactive),
CC(=O)Nc1ccc(S(=O)(=O)N2CCN(c3ccccc3)CC2)cc1,-4.79% (inactive),
COc1ccc(-c2cc(NC=O)c3ncc(-c4cc(OC)c(OC)c(OC)c4)n3c2)c(OC)c1,,1.3 µM (active)
Cc1ccc2nc(COc3cccc(NC(=O)c4ccccc4Cl)c3)cc(=O)n2c1,-5.83% (inactive),
O=C(O)c1ccc(CSc2nc3cccnc3n2Cc2cccc(F)c2)cc1,5.86% (inactive),
CCOc1ccc(NC(=O)CCC(=O)N2CC(C)Oc3ccc(C)cc32)cc1 (stereo not drawn),-8.02% (inactive),
CCOc1ccc(Nc2nc3c(S(=O)(=O)c4cccc(Cl)c4)nnn3c3ccsc23)cc1,-4.65% (inactive),
COc1ccc(-c2c(C)cc3oc(=O)cc(-c4ccccc4)c3c2C)cc1C=O,0% (inactive),
CCOC(=O)c1ccc(NC(=O)CCS(=O)(=O)c2ccc3c(c2)oc(=O)n3C)cc1,22.5% (inactive),
CN(O)C(=S)c1ccccc1,,0.0052 µM (active)
CCOc1cc(/C=C(\C#N)C(=O)Nc2ccccc2C)ccc1OCc1cc(=O)n2nc(CC)sc2n1,-5.35% (inactive),
COc1cccc(CNC(=O)c2ccc3c(Cl)c4c(nc3c2)CCCC4)c1,8.21% (inactive),
Cc1csc(NCC(=O)c2c[nH]c3ccccc23)n1,-70.7% (inactive),
CCOC(=O)CSC1=C(C#N)C(c2sccc2C)CC(=O)N1 (stereo not drawn),,5.01 µM (active)
CC(C)C1N=C2c3ccccc3N=C(SCC(=O)c3ccc(O)c(O)c3)N2C1=O (stereo not drawn),,23.1 µM (active)
COc1ccc(C)c(Cn2c(-c3nonc3N)nc3ccccc32)c1,,2.31 µM (active)
O=C(Cc1ccc([N+](=O)[O-])cc1)NCCc1ccc2c(c1)OCO2,-4.66% (inactive),
Cc1ccc(CNC(=O)CN2CCN(Cc3ccc(Cl)cc3)C2=O)cc1,9.48% (inactive),

SMILES,"activity change, negative = cytotoxic",Potency
Cc1cc(C)n2ncc(C(=O)N3CCCC3)c2n1,5.58% (inactive),
COc1ccc(Nc2cc(=O)oc3ccccc23)cc1,,4.11 µM (active)
CC(=O)N1c2ccc(S(=O)(=O)N3CCCCCC3)cc2CC1C(=O)NCc1ccccc1C (stereo not drawn),5.84% (inactive),
CCc1cccc(C)c1NC(=S)N(CCCN1CCN(C)CC1)Cc1cccs1,6.59% (inactive),
Cc1cc(/C=C2/SC(=O)N(CC(=O)OC(C)C)C2=O)c(C)n1C,-8.03% (inactive),
Cc1ccc(CN2CCC(CNC(=O)c3cnn(-c4ccccc4Cl)c3C3CCN(C(=O)OC(C)(C)C)CC3)CC2)cc1,-10% (inactive),
Cc1cccc(NC(=S)N2CCC(C(=O)c3ccc(F)cc3)CC2)c1,-11.4% (inactive),
Cc1cccc2c(=O)cc(CSc3ccccc3NC(=O)C(C)C)[nH]c12,0% (inactive),
CCCS(=O)(=O)N1CCC(n2c(C(F)(F)F)nc3cccnc32)CC1,-14.7% (inactive),
Cc1ccccc1CN1CCC(CNC(=O)c2cc3ccc4cccnc4c3[nH]2)CC1,-15.7% (inactive),
Cc1nn(Cc2ccc(Cl)cc2)c(Cl)c1/C=N/NC(=O)CNc1ccccc1F,-11.9% (inactive),
CCN(CCCNC(=O)CSc1cc(=O)n(C)c2cc(Cl)ccc12)c1cccc(C)c1,-8.63% (inactive),
Cc1ccc(OCCSc2nc(-c3cccs3)nc3cc(=O)[nH]n23)cc1Cl,-7.11% (inactive),
CN(C)C1CN(Cc2cn(Cc3ccccc3)nn2)S(=O)(=O)C1 (stereo not drawn),12.6% (inactive),
CN(C)CCCn1c(N)c(C#N)c2nc(C#N)c(C#N)nc21,,23.1 µM (active)
CCOC(=O)c1cc2occc2n1CC(=O)N1CCN(C(=O)c2ccco2)CC1,1.25% (inactive),
NC(=O)Nc1ccc(/C=C/c2ccnc3ccccc23)cc1,-7.08% (inactive),
O=[N+]([O-])c1c(NCCO)cc(Sc2nc3ccccc3s2)c2nonc12,-1.45% (inactive),
COc1cc(Cl)c(NC(=O)CC(C)S(=O)(=O)c2cc3c(cc2C)NC(=O)CO3)c(OC)c1 (stereo not drawn),-1.47% (inactive),
CCc1ccccc1OCCSc1nc(-c2cccs2)nc2cc(=O)[nH]n12,-16.6% (inactive),
COc1ccc(CNc2nnnn2C)cc1,5.95% (inactive),
COc1ccc(CCNC(=O)Nc2ccc3c(c2)c(=O)n(C)n3C)cc1OC,0% (inactive),
O=C(NNC(=S)NC(=O)c1cn(-c2ccccc2)nc1-c1ccccc1)c1ccncc1,,8.2 µM (active)
COc1ccc(S(=O)(=O)NCc2cccn2Cc2cccc(C)c2)cc1,1.09% (inactive),
COc1ccc2c(CC(=O)N3CCc4cc(OC)c(OC)cc4C3)coc2c1,-1.95% (inactive),

SMILES,"activity change, negative = cytotoxic",Potency
Cn1nc(-c2ccccc2)c(CSc2cccc(Cl)c2)c1Cl,,23.1 µM (active)
CCCc1ccc(OCCNC(=O)c2ccccc2Br)cc1,1.59% (inactive),
Cc1ccc(F)cc1NC(=O)CCSc1nc(-c2ccco2)cc(C(F)(F)F)n1,20% (inactive),
CCc1ccccc1NC(=O)/C(=C/c1ccccc1)c1ccccc1,2.36% (inactive),
CC1CCN(C(=O)c2cccc(S(=O)(=O)N3CCCc4ccccc43)c2)CC1,,inactive
COc1ccc2c(c1)c(N1CCCC1=O)c(C(=O)Nc1ccc(OC)c(Cl)c1)n2C,-21.1% (inactive),
COc1nc(N=C(N)N)nc2c(C)cccc12,-14.6% (inactive),
Cc1c(C(=O)Nc2ccccc2)sc2nc3n(c(=O)c12)CCCCC3,9.47% (inactive),
Cc1cccc2c1-c1sc(C(=O)Nc3ccc(F)cc3F)cc1CO2,-20.5% (inactive),
CCOc1ccc2nc(N3CCC(C(=O)Nc4cc(C)ccc4C)CC3)sc2c1,-1.47% (inactive),
Cc1ccc(C(=O)N2c3ncnn3C3(CCCCC3)[C@@H]3CCCC[C@@H]32)cc1,-1.33% (inactive),
CCOc1ccc(Br)cc1S(=O)(=O)N1CCC(C(=O)O)CC1,-15.3% (inactive),
CCN(CC)CCCC(C)Nc1ccnc2cc(Cl)ccc12 (stereo not drawn),,10.3 µM (active)
Cc1cc(C)cc(NC(=O)Cn2c(=O)c3ccccc3n3nncc23)c1,20.8% (inactive),
COC(=O)c1ccc(NC(=O)c2cnn(-c3ccc(Cl)cc3)c2C2CCN(C(=O)OC(C)(C)C)CC2)cc1,5.93% (inactive),
Cc1ccc(Nc2ccccc2N)cc1,,20.6 µM (active)
Cc1ccc(C2CCN(C(=S)Nc3cccc(Cl)c3)C2)cc1 (stereo not drawn),3.93% (inactive),
C[N+](C)(C)CCNC(=O)c1c[nH]c2ccccc12,29.9% (inactive),
Cc1cc(=O)oc2cc(OC(C)C(=O)NCCc3ccc(S(N)(=O)=O)cc3)ccc12 (stereo not drawn),9.37% (inactive),
COc1ccc(-n2c(=O)c3c(c4cc(OC)ccc4n3C)n(Cc3cccc(C)c3)c2=O)cc1,4.89% (inactive),
Cc1ccc2oc(=O)c3cnn(CC(=O)N4CCN(c5cccc(Cl)c5)CC4)c3c2c1,-1.01% (inactive),
CCOc1ccccc1NC(=O)c1ccc2c(c1)CCN2S(=O)(=O)c1ccc(C)cc1,0% (inactive),
COc1ccccc1CNC(=O)CCCn1c(=O)c2ccccc2n(CC(=O)Nc2ccc(C)cc2Cl)c1=O,1.36% (inactive),
Cc1sc2ncn(CC(=O)N3CCN(c4ccc(F)cc4)CC3)c(=O)c2c1S(=O)(=O)N1CCN(c2ncccn2)CC1,-0.197% (inactive),
CCCN(CCC)c1c([N+](=O)[O-])c(=O)oc2ccccc12,8.54% (inactive),

SMILES,"activity change, negative = cytotoxic",Potency
CN(Cc1cncn1C)c1ncnc2ccc(-c3ccc4c(c3)OCO4)cc12,20% (inactive),
O=C(Nc1cccc(Cl)c1)c1csnn1,1.29% (inactive),
CC1CCCCN1Cc1c(O)ccc2c(=O)c(-c3cccc(Cl)c3)c(C(F)(F)F)oc12 (stereo not drawn),11.9% (inactive),
COc1ccc(C(=O)/C=C/Nc2ccccn2)cc1,-7.94% (inactive),
CC(C)c1ccc(NC(=O)c2ccc3c(O)c(S(=O)(=O)c4ccccc4)c(=O)[nH]c3c2)cc1,5.99% (inactive),
Cc1ccc(CNC(=O)c2c(O)nc3c(C)cccn3c2=O)cc1,-7.52% (inactive),
COc1ccc2sc(-c3ccc(S(C)(=O)=O)cc3)c(-c3ccc(C(N)=O)cc3)c2c1,-8.32% (inactive),
CCCOc1cccc(C(=O)Nc2cccc(NC(=O)c3ccc(C(C)(C)C)cc3)c2)c1,7.31% (inactive),
CC1CCCCN1S(=O)(=O)c1ccc(S(=O)(=O)N(CC(=O)Nc2ccccc2)Cc2cccs2)cc1 (stereo not drawn),-1.56% (inactive),
COc1ccc(-c2cc(-c3nc(-c4cc(OC)c(OC)c(OC)c4)no3)[nH]n2)c(OC)c1,-12.8% (inactive),
CC(C)CC(COCc1ccc(Cl)cc1)N1CCN(C(=O)c2ccc(C(F)(F)F)cc2)CCC1=O (stereo not drawn),,18.4 µM (active)
CCOC(=O)c1cc2c(ccn2C)n1CC(=O)N1CCC(C)CC1,,23.1 µM (active)
Cc1ccc(CC2(C)C(=O)Nc3ccc(OC(F)(F)F)cc32)cc1 (stereo not drawn),0% (inactive),
COc1cccc(-n2c(SCC(=O)NC3CCCCC3)nc3n[nH]c(C)c3c2=N)c1,,13 µM (active)
Cc1ccccc1NC(=O)Cn1cc(C(=O)c2cccs2)c2ccccc21,-2.3% (inactive),
OCc1cnc(SCc2ccc(F)cc2)n1Cc1ccc(F)cc1,-6.67% (inactive),
Cc1ccc(C)c(NC(=O)CSC2=Nc3ccccc3N=C(c3ccc(F)cc3)C2)c1,-1.82% (inactive),
Cc1cccc(N2CCN(C(=O)c3cc4c(=O)oc5ccccc5c4s3)CC2C)c1 (stereo not drawn),-10.4% (inactive),
CCOc1n[nH]c(-c2ccccc2)n1,47.7% (inactive),
Cc1ccc2cccc(NC(=O)c3ccc(OC(C)C)cc3)c2n1,-9.78% (inactive),
COc1cc(OC)c(N2CC(C(=O)Nc3cc(Cl)ccc3N3CCOCC3)CC2=O)cc1Cl (stereo not drawn),,5.8 µM (active)
COc1cc(C(=O)Nc2ccc(-n3c(C)nc4ccccc4c3=O)cc2)cc(OC)c1OC,3.15% (inactive),
Cc1ccccc1NC(=S)N(CCCN1CCOCC1)Cc1cccs1,-2.7% (inactive),

# Reference: PubChem BioAssay AID1347075 (National Center for Advancing Translational Sciences (NCATS), 2019)
